# Measurements as given in the GenesisPotency data set.
# Out of some 1,300 compounds screened, about 55 (4%) were called active.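 The calls were made as follows: active = fitted EC50 between 10 nM and 100 µM, Hill slope size 0.5 to 2, real signal loss, low interference; inactive = the rest.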 Not all results are given here. Measured potencies and affinities stand elsewhere.
# Molecular target: Ras-related C3 botulinum toxin substrate 1, Mus musculus (UniProt P63001)
# Experiment: inhibitors of activated mutant Rac1 GTP binding, dose response, biochemical, multiplex, GST-Rac1 beads, Bodipy-FL-GTP, flow cytometry (AID 1339)
row,Structure (SMILES),outcome
1,COC(=O)c1cccc(NC(=O)c2nn(C)c(=O)c3ccccc23)c1,inactive
2,Cc1ccc(C)c(N(CC(N)=O)S(C)(=O)=O)c1,inactive
3,Cc1nc2ccc(NC(=O)COc3ccccc3)cc2s1,inactive
4,CCOC(=O)Cn1c(=O)c2c(nc(N3CCCCC3)n2C)n(C)c1=O,inactive
5,Cc1cccc(CNc2nc(C)ccc2C(=O)O)c1,inactive
6,O=C(O)c1ccc(CNCc2ccc(F)cc2)s1,inactive
7,CCc1ccccc1NCc1sc(C(=O)O)cc1C,inactive
8,Cc1cc(C(F)F)n2nc(C(=O)Nc3ccc(S(=O)(=O)N4CCCCCC4)cc3)nc2n1,inactive
9,CCC(=O)c1ccc(OCC(=O)O)c(OC)c1,inactive
10,O=C(CNC(=O)c1ccco1)OCN1C(=O)c2ccccc2C1=O,inactive
11,COc1ccc(CCNC(=O)C2CCCN2C(=O)NC2CCCCC2)cc1OC (stereo not given),inactive
12,CC(C)(C)NC(=O)CSc1nccn1Cc1ccccc1,inactive
13,CCCCNC(=O)c1cc([N+](=O)[O-])[nH]n1,inactive
14,Nc1nc(CN2CCN(c3ccccc3F)CC2)nc(N2CCCc3ccccc32)n1,inactive
15,COc1cccc(OCc2c(C)cccc2C)c1C(=O)O,inactive
16,CCn1c2ccccc2c2nc3cc(C(=O)O)ccc3nc21,inactive
17,COc1cccc(NC(=O)NCCCN2CCN(c3ccc(F)cc3)CC2)c1,inactive
18,Cc1nn(-c2ccc(F)cc2)c(Cl)c1/C=C(\CCC(=O)O)c1nc2ccccc2s1,inactive
19,Cn1c(=O)cc(N2CCOCC2)[nH]c1=O,inactive
20,Cc1cc2nc3c(=O)n(C4CCCCC4)c(=O)[nH]c3nc2cc1N,inactive
21,CNC(=O)C(C)NS(=O)(=O)c1ccc(F)cc1 (stereo not given),inactive
22,NC(=O)COC(=O)c1cccc2c1-c1ccccc1C2=O,inactive
23,O=C(O)c1cc([N+](=O)[O-])ccc1NCc1ccccc1Cl,inactive
24,COc1cc(-c2cc(=O)c3c(O)cc(O)cc3o2)ccc1O,inactive
25,O=C(Cc1ccc(Nc2nc(=S)[nH]c3ccccc23)cc1)NC1CCCCC1,inactive
26,Cc1cc(C(F)(F)F)c(C#N)c(SCC(=O)Nc2nc3ccccc3s2)n1,inactive
27,O=C(CSc1n[nH]c(=O)[nH]c1=O)N/N=C/c1ccccc1,inactive

row,Structure (SMILES),outcome
1,O=C1CN=C(c2ccccc2)c2cc(Br)ccc2N1Cc1cc(=O)n2ccccc2n1,inactive
2,CC(C)[C@H](NC(=O)c1ccccc1)C(=O)OCC(=O)NCCc1ccc(F)cc1,inactive
3,O=C(NCc1cccs1)c1cccn2c(=O)c3sccc3nc12,inactive
4,Cc1cc(C)cc(C(=O)N(NC(=O)Nc2ccc(Cl)cc2)C(C)(C)C)c1,inactive
5,Cn1c(NC(=S)Nc2ccccc2)nc2ccccc21,inactive
6,O=C(Nc1cccc(-c2ccc3nncn3n2)c1)c1ccco1,inactive
7,CC(C)CCNC(=O)Cc1ccc(Nc2nc(=S)[nH]c3ccccc23)cc1,inactive
8,CCOc1c2ccc(C(=O)N[C@H](C)C3CCCCC3)cc2nn1CCOC,inactive
9,CS(=O)(=O)N1N=C(c2ccccc2)CC1c1ccc2c(c1)OCO2 (stereo not given),inactive
10,Cc1ccc(-c2cn3cccc(C)c3n2)cc1,inactive
11,CN1CCN(c2ccccc2NC(=O)c2ccc(-c3cccc([N+](=O)[O-])c3)o2)CC1,inactive
12,O=C(O)C1CCCN1C(=O)OCc1ccccc1 (stereo not given),inactive
13,COc1ccc([N+](=O)[O-])cc1NC(=S)NC(NC(=O)Cc1ccc(OC)c(OC)c1)C(Cl)(Cl)Cl (stereo not given),inactive
14,Cc1ccc(-c2ccc(/C=C(\C#N)C(=O)Nc3cc(C)nn3-c3ccccc3)o2)cc1,inactive
15,Cc1cccc2cc(CN(Cc3cccs3)C(c3nnnn3C3CCCC3)C(C)C)c(=O)[nH]c12 (stereo not given),inactive
16,CC(C)(C)c1ccc(OCCSc2nc3ccccc3n2CC(=O)O)cc1,inactive
17,Cc1cccc(OCCSc2nc3ccccc3n2CC(=O)O)c1C,inactive
18,COc1ccc(OC)c(/C=N/NC(=O)c2ccc(Cn3cc([N+](=O)[O-])cn3)o2)c1,inactive
19,O=C(Nc1nc(-c2ccc(S(=O)(=O)N3CCCC3)cc2)cs1)c1cccs1,inactive
20,Nc1cccc(S(=O)(=O)c2cccc(N)c2)c1,inactive
21,Cc1ccc(/C=C(\CCC(=O)O)c2nc3ccccc3s2)cc1[N+](=O)[O-],inactive
22,Cc1c(NC(=O)CCN2C(=O)c3ccccc3C2=O)c(=O)n(-c2ccccc2)n1C,inactive
23,C=C(C)COc1ccc(-c2n[nH]c(C)c2-c2ccc(Br)cc2)c(O)c1,inactive
24,CCc1ccc(OCc2ccc(C(=O)O)o2)cc1,inactive
25,COc1ccc(N/C=C/c2nc(SC)nnc2C)cc1,inactive
26,CCC(OC(=O)c1cc2sccc2n1C)C(=O)NCc1ccco1 (stereo not given),inactive
27,Br.COc1cc(NS(=O)(=O)c2ccc(Nc3nc(-c4ccccc4)cs3)cc2)nc(OC)n1,inactive

row,Structure (SMILES),outcome
1,COc1ccc(-c2nn3c(-c4ccccn4)nnc3s2)cc1OC,inactive
2,COc1ccccc1-n1cc([C@@H]2C[C@H]3CN(c4ccccc4)C(=O)[C@]34CCCN24)cn1,inactive
3,CC(=O)OC(C(=O)NC1CCCCC1)c1ccc(Cl)cc1 (stereo not given),inactive
4,CC(C)C(=O)N1CCN(c2ccccc2NC(=O)c2cccc(Cl)c2)CC1,inactive
5,COc1ccc(-c2nnc(S/C(=C/c3ccc(Cl)cc3)C(=O)O)o2)cc1,inactive
6,Cc1nc2ncccn2c1-c1csc(Nc2ccccc2)n1,inactive
7,Cc1cccc(CNc2ncccc2C(=O)O)c1,inactive
8,COC(=O)c1ccc(COc2ccccc2/C=N/Nc2cccc(C(=O)O)c2)cc1,inactive
9,C=CCc1ccc(OCc2ccc(C(=O)O)o2)c(OC)c1,inactive
10,Cc1ccc(-n2c(SCc3cc(=O)n4ccsc4n3)nnc2-c2cccnc2)c(C)c1,inactive
11,COc1cccc(OCc2ccccc2Br)c1C(=O)O,inactive
12,CCc1nnc(NC(=O)CSc2nnc(CNc3ccc(F)cc3)n2C2CCCCC2)s1,inactive
13,CN(C)CCN(C(=O)c1ccc(N2C(=O)CCC2=O)cc1)c1nc2cc3c(cc2s1)OCO3.Cl,inactive
14,Cc1cc(C)n2nc(C(=O)Nc3ccc(S(=O)(=O)N4CCCC4)cc3)nc2n1,inactive
15,COc1ccc(/C=N/n2c(N)c(S(=O)(=O)c3cccs3)c3nc4ccccc4nc32)cc1OC,inactive
16,O=C(Oc1cccc(O)c1)C1CCCCC1,inactive
17,COc1cc(NC(=O)c2cccs2)c(OC)cc1NC(=O)CCC(=O)Nc1cccc2ncccc12.Cl,inactive
18,CC1(C)Cc2c(sc(NC(=O)c3ccc(Br)o3)c2C#N)CO1,inactive
19,C=CCNc1nc(=S)[nH]c2cc(OC)c(OC)cc12,inactive
20,O=C(COC(=O)/C=C/c1cccs1)Nc1ccc2ccccc2c1,inactive
21,Cc1nc(NC(=O)/C=C/c2ccc(Cl)cc2Cl)sc1C(=O)N(C)C,inactive
22,O=C(C1CCCO1)N1CCN(C(=S)Nc2ccccc2C(F)(F)F)CC1 (stereo not given),inactive
23,COc1ccc(CC(=O)Nc2ccc(C(=O)Nc3nccs3)cc2)cc1OC,inactive
24,CS(=O)(=O)c1ccc(C(=O)OCc2nnc(-c3ccccc3)o2)cc1[N+](=O)[O-],inactive
25,N#CC(c1ccc(Cl)nn1)c1ccc(Cl)cc1Cl (stereo not given),inactive
26,Cc1cc(C)c2sc(N(CCN(C)C)C(=O)c3cc(Cl)sc3Cl)nc2c1.Cl,inactive
